The panel holds about 83,000 compounds, 20% with a hit somewhere; the sample as a whole holds those more often.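 Testing used 96-well plates and a 48-hour single-concentration exposure. Example: -40 means 40% of the starting cells died.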 Unmarked numbers belong to inactive results. Active and inactive are the calls of the source. Rule for the calls: active = growth percent below 10; inactive = the rest.
Tests used:
Assay in all cases: NCI-60 one-dose screen, 48 h (100 = growth as untreated, 0 = no growth, -100 = all killed)
Conditions in all cases: 10 µM unless noted
NCI-H23 lung = test system: NCI-H23 lung
NCI-H226 lung = test system: NCI-H226 lung
NCI-H322M lung = test system: NCI-H322M lung
NCI-H460 lung = test system: NCI-H460 lung
NCI-H522 lung = test system: NCI-H522 lung
A549/ATCC NSCLC = test system: A549/ATCC NSCLC
786-0 renal = test system: 786-0 renal
COLO 205 colon = test system: COLO 205 colon
DU-145 prostate = test system: DU-145 prostate
K-562 leukemia = test system: K-562 leukemia
MALME-3M melanoma = test system: MALME-3M melanoma
MDA-MB-231 breast = test system: MDA-MB-231 breast
RXF 393 renal = test system: RXF 393 renal
SF-268 CNS = test system: SF-268 CNS
SF-295 CNS = test system: SF-295 CNS
SF-539 CNS = test system: SF-539 CNS
UACC-257 melanoma = test system: UACC-257 melanoma
M14 melanoma = test system: M14 melanoma
HCT-15 colon = test system: HCT-15 colon
HOP-62 NSCLC = test system: HOP-62 NSCLC

| Structure (SMILES) | growth (NCI-H23 lung) | growth (NCI-H226 lung) | growth (NCI-H322M lung) | growth (NCI-H460 lung) | growth (NCI-H522 lung) | growth (A549/ATCC NSCLC) | growth (786-0 renal) | growth (COLO 205 colon) | growth (DU-145 prostate) | growth (K-562 leukemia) | growth (MALME-3M melanoma) | growth (MDA-MB-231 breast) | growth (RXF 393 renal) | growth (SF-268 CNS) | growth (SF-295 CNS) | growth (SF-539 CNS) | growth (UACC-257 melanoma) | growth (M14 melanoma) | growth (HCT-15 colon) | growth (HOP-62 NSCLC) |
| --- | --- | --- | --- | --- | --- | --- | --- | --- | --- | --- | --- | --- | --- | --- | --- | --- | --- | --- | --- | --- |
| c1ccc(-c2nnc(Nc3nnc(-c4ccccc4)s3)s2)cc1 | 109% | 101% | 86.9% | 101% | 104% | 103% | 106% | 116% | 112% | 111% | 101% | 102% | 105% | 103% | 102% | 101% | 99.1% | 105% | 102% | – |
| O=C(CSCC(=O)N/N=C/c1ccccc1O)N/N=C\c1ccccc1O | 40.8% | 39.4% | 15.7% | 14.2% | – | 38.1% | 5.14% (active) | 17.2% | 37.1% | 10.8% | 2.43% (active) | 42.7% | 44.8% | 28.9% | 35.5% | 25.6% | 25.6% | -4.57% (active) | 22.9% | – |
| c1ccc(-c2nn[nH]n2)c(-c2ccc(CN3CCN(c4nsc5ccccc45)CC3)cc2)c1 | 85.7% | 105% | 96.7% | 98.4% | 69% | 98.6% | 110% | 114% | 97.5% | – | 108% | 88.6% | 113% | 98.3% | 94.1% | – | 99.8% | 108% | 82.9% | – |
| O=C(C(=O)N1CCCCC1)c1ccc(OC2OC(CO)C(O)C(O)C2O)cc1 (stereo not drawn) | 101% | 102% | 116% | 114% | 85.3% | 101% | 106% | – | 115% | – | 101% | 110% | 104% | 105% | 125% | 100% | 106% | 99.1% | 108% | – |
| Nc1nc(Cl)c2[nH]cnc2n1 | 87% | 101% | 93.1% | 86.9% | 96.2% | – | 96.8% | 103% | 119% | 118% | 94.4% | 111% | – | 101% | 93.7% | 97.4% | – | 97.7% | 103% | – |
| O=C(Cn1ccnc1)NC(c1ccccc1)c1ccccc1 | 94.8% | 100% | 98.7% | 103% | 93.2% | 105% | 103% | 109% | 112% | 98.6% | 104% | 99.6% | 104% | 97.7% | 97.6% | 86.2% | 104% | 102% | 101% | – |
| O=C(/C(=C/c1cccc([N+](=O)[O-])c1)c1ccccc1)c1ccccc1 | 68% | 58.8% | 80.6% | 67.9% | 43.8% | 53.6% | 68.4% | 86.3% | 19.8% | 4.03% (active) | – | 51.6% | – | 34.4% | 64.2% | 81.6% | 36.5% | 46.4% | 16.6% | – |
| CO[C@H]1/C=C/O[C@@]2(C)Oc3c(C)c(O)c4c(O)c(c(/C=N/N5CCN(C)CC5)c(O)c4c3C2=O)NC(=O)/C(C)=C\C=C\C(C)[C@H](O)[C@@H](C)[C@@H](O)[C@@H](C)[C@@H](OC(C)=O)[C@@H]1C (stereo partly drawn) | 96.3% | 84.5% | 112% | 103% | 105% | 97.1% | 96.6% | 103% | 104% | 100% | 105% | 98.5% | 104% | 109% | 98.8% | – | 103% | 102% | 87.7% | – |
| Nc1ncc(-c2cnn(C3CCNCC3)c2)cc1-c1nc2cc(Cl)ccc2o1 | -61.7% (active) | -63.3% (active) | -59.1% (active) | -100% (active) | -87.6% (active) | -100% (active) | -100% (active) | -100% (active) | -100% (active) | -100% (active) | -92.5% (active) | -91.7% (active) | -96.4% (active) | -83.4% (active) | -78.7% (active) | -100% (active) | -93.3% (active) | -100% (active) | -84.9% (active) | – |
| CN(CC(=O)N(Cc1ccc(C2CCCCC2)cc1)c1ccc(C(=O)O)cc1)S(=O)(=O)c1c(F)c(F)c(F)c(F)c1F | -19.9% (active) | 97.4% | 86.4% | 96% | 44.7% | 100% | – | 12.9% | -18% (active) | 1.31% (active) | 62% | -28.7% (active) | -87.3% (active) | 67.5% | 108% | 99.2% | 31.6% | 19.9% | -46.1% (active) | – |
| O=C(Nc1ccc(Cl)cc1)c1cc2c(cc1O)[nH]c1ccccc12 | -22.5% (active) | 35.9% | 26.9% | 12.5% | -14.4% (active) | 30% | 6.54% (active) | 87.3% | 28.4% | 10.9% | 23.1% | 36.1% | 1.97% (active) | 34.4% | -43% (active) | 12.4% | -21.1% (active) | 31% | 32% | – |
| CC1=NN(c2ccccc2Cl)C(=O)/C1=C\c1cn(S(=O)(=O)c2ccc(C)cc2)c2ccccc12 | 83.9% | 79.9% | 105% | 119% | 107% | 109% | 94.9% | 142% | 114% | 138% | 114% | 85.4% | 137% | 104% | 114% | 114% | 115% | 82.1% | 105% | – |
| Cc1ccc(C(C)C)cc1NC(=O)Nc1ccc([N+](=O)[O-])cc1 | -32.8% (active) | – | 43.2% | -1.38% (active) | -19.8% (active) | 9.96% (active) | 8.79% (active) | -35.4% (active) | 12.2% | 18.2% | 6.64% (active) | 35.6% | 90.8% | 29.9% | 4.2% (active) | 29% | -5.55% (active) | 22.3% | – | -0.0828% (active) |
| CCCCC1Nc2nc(SC)n(C)c(=O)c2CN(Cc2ccccc2)C1=O (stereo not drawn) | 98.4% | 84.9% | 90.6% | 104% | 76% | 94.5% | 78.4% | 112% | 112% | 141% | 132% | 94.5% | 77.2% | 100% | 94.9% | 85.2% | 90.1% | 89.8% | 81.9% | – |
| CN1C(=O)C(=Cc2cn(Cc3ccccc3)c3ccc(Br)cc23)C(=O)N(C)C1=O | 105% | 32.3% | 93.8% | 35.1% | 94.4% | 88.5% | 98.2% | 89.6% | 97.1% | – | 113% | 105% | 57.6% | 96.7% | 75.8% | 97.5% | 99.1% | 99.8% | 95.4% | – |
| CCS(=O)(=O)OCCCl | 22.4% | 98.4% | 103% | 107% | 14.3% | – | 96.5% | 102% | 116% | 122% | 113% | 118% | – | 107% | 97.2% | 94.9% | 72.1% | 116% | 92.9% | – |

Source: PubChem BioAssay (NCI)
